Insulin prom inh – TRM-6 insulin promoter activity inhibition | TRM-6 cells (human fetal islet line), insulin promoter-eGFP reporter, imaging; reporter expression induced with tamoxifen | inhibition, % at 2 µM | 130,000 compounds, 0.9% hits | AID 1273;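 active = inhibition above the mean plus 3 SD, with well images judged a real hit on visual review, cut at about 60% in these data, passing the limit was not always enough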
ROMK mod – modulates human ROMK potassium channel activity; P48048; Tet-inducible ROMK, thallium flux fluorescence; actives lie on both sides; B-score at 10 µM; 130,000 compounds, 2% hits; AID 1918;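 active = signal ratio slope over the read window, or its plate-corrected B-score, at least 3 SD from the plate mean, either direction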;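 note: B-score of the F/F0 ratio slope over 7 to 12 s after thallium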
HCT116 PTEN-null – suppresses growth of cells with PTEN deletion; HCT116 PTEN-null viability, CellTiter-Glo, 60 h; stronger effect = lower value; viability, % at 10 µM; 140,000 compounds, 1.2% hits;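 active = viability at or below a set limit, 4 SD under the median of all tested compounds, cut at about 3.7% in these data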;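 note: PTEN knockout HCT116 line with beta catenin targeted HCT116 as companion control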
p97 inhibitor – blocks human p97 ATPase activity | AID 1481 | P55072 | inhibition, % at 8 µM | 220,000 compounds, 0.42% hits | recombinant p97 ATPase, Kinase-Glo ATP luminescence, 3 h; in the data active = inhibition above about 15%;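 note: 0% = DMSO vehicle and 100% = wells lacking enzyme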
Target sequence (P55072 whole entry, looked up): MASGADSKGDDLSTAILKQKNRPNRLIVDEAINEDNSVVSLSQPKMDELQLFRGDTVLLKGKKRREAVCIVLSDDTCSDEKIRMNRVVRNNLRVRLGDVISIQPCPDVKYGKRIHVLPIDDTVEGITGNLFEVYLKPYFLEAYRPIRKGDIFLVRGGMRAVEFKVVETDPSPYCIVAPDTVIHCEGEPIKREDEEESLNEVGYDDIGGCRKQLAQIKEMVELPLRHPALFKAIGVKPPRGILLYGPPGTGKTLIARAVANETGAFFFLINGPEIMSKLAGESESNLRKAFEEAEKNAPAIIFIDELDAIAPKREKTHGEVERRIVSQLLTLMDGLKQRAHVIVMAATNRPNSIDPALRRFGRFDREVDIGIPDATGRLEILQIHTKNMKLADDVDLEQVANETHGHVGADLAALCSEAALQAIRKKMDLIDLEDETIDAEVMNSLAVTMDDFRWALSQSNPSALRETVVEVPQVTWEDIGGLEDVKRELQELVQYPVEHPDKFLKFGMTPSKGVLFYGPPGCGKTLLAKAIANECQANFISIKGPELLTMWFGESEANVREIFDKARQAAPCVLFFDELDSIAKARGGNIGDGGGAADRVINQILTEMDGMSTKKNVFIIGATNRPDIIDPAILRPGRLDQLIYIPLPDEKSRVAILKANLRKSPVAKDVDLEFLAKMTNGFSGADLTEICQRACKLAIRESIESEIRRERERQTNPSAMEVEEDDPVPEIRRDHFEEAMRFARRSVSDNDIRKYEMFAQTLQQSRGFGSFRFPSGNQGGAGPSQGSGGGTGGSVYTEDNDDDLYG
Lmaj promast – reduces viability of Leishmania major promastigotes. resazurin fluorescence viability. inhibition, % at 10 µM. 200,000 compounds, 9% hits. AID 1063; in the data active = inhibition above about 50%;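 note: promastigotes grown with compound for 44 hours at 28 °C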
HCT116 bCat-KO – beta-catenin-lacking colon tumor cell growth suppression. HCT116 beta-catenin knockout viability, CellTiter-Glo, 60 h; stronger effect = lower value. viability, % at 10 µM. 140,000 compounds, 1.5% hits. AID 818;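 active = viability at or under a set limit, the compound median less 4 SD, cut at about 6% in these data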;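 note: 0% = Hyamine 1622 control at 20 µM and 100% = untreated cell control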
* = called active by the depositor; ? = inconclusive; . = no result given. Only some compounds are listed: those with a hit (about 10% of all), similar ones and a draw of the others.

SMILES	Insulin prom inh	ROMK mod	HCT116 PTEN-null	p97 inhibitor	Lmaj promast	HCT116 bCat-KO
O=C(c1ccc(Cl)cc1)C1CCCN(Cc2cnn(-c3ccccc3)c2)C1 (stereo unspecified)	.	-0.39	.	1	84*	.
C=CCOc1ccc(CNc2ccc3[nH]c(=O)[nH]c3c2)cc1	38	-0.37	.	4	16	.
CN1CCN(C(=O)/C(=C/c2ccc(F)cc2)c2ccsc2)CC1	50	-0.086	.	4	16	.
Cc1cccc(C(=O)N/N=C/c2cc(Br)c(Br)o2)c1	50	0.4	56	2	5	81
Cc1ccc(SCc2[nH]nc3c2C(c2ccc(C)o2)C(C#N)=C(N)O3)cc1 (stereo unspecified)	18	-0.78	69	-1	86*	73
CC(C)(C)c1ccc(NC(=O)COC(=O)c2ccc([N+](=O)[O-])s2)cc1	24	0.45	87	2	58*	80
OCC1CCCN(Cc2ccc(-c3ccccc3)cc2)C1 (stereo unspecified)	64	.	83	5	96*	78
NS(=O)(=O)c1ccc(CCNC(=O)Nc2ccc(Cl)c(Cl)c2)cc1	.	0.0082	66	-1	76*	72
O=C(Nc1cccnc1)c1cn(-c2ccccc2)nc1-c1cccs1	8	-0.87	34	4	9	32
Cc1nn(C)c(Sc2ccccn2)c1[N+](=O)[O-]	.	-0.77	.	1	.	.
Cc1ccc(C2=NN=C(NC(=O)C(F)(F)F)SC2)cc1	.	0.59	.	4	10	.
CCCOc1ccc(/C=N/NC(=S)Nc2ccccc2[N+](=O)[O-])c(O)c1	35	.	10	8	98*	7
CCOC(=O)c1cc(=O)cc(C(=O)OCC)o1	59	.	99	5	95*	99
COc1cccc(/C=N/Nc2cc(-n3nc(C)cc3-c3ccccc3)ncn2)c1O	-19	-0.49	3.5*	-2	67*	3.8*
CC(C)Oc1cccc(C(=O)NC(=S)Nc2cccc(NC(=O)c3ccccc3Cl)c2)c1	-38	.	89	0	86*	83
Cc1cc(NC(=O)c2ccccc2F)nc2c1c(=O)oc1ccccc12	44	-0.018	.	2	-3	.
COc1cccc(CC2(CO)CCCN(Cc3cn(C)c4ccccc34)C2)c1 (stereo unspecified)	.	-2.2	.	1	26	.
CC(=O)N1CCN(CC(=O)Nc2sccc2C#N)CC1	.	0.49	.	-1	1	.
CC(=O)NCCOc1nc(N2CCCCC2)nc(N2CCCCC2)n1	.	-0.52	.	-6	96*	.
C=CCn1cc(/C=N/Nc2nc3ccccc3[nH]2)c2ccccc21	10	.	28	9	101*	51
O=S(=O)(c1ccc(NC(=S)Nc2ccccc2)cc1)N1CCOCC1	29	0.16	95	4	1	98
Cc1c(C(=O)Nc2cccc(N(C)S(C)(=O)=O)c2)cccc1[N+](=O)[O-]	.	1.5	.	2	-4	.
O=C(c1cnc2n(c1=O)CCS2)N1CCN(c2ccccc2Cl)CC1	.	.	.	-4	-6	.
OC(CN1CCOCC1)c1ccc(F)cc1 (stereo unspecified)	.	-0.09	.	-8	1	.
CCN1C/C(=C/c2ccc(OC)c(O)c2)C(=O)/C(=C/c2ccc(OC)c(O)c2)C1	.	0.021	.	4	100*	.
SMILES	Insulin prom inh	ROMK mod	HCT116 PTEN-null	p97 inhibitor	Lmaj promast	HCT116 bCat-KO
O=[N+]([O-])/C=C1/CCCCCN1	-5	-0.29	.	3	1	.
COc1ccccc1NNC(=O)c1cccnc1Oc1ccccc1	.	.	.	2	.	.
CC(CCc1ccccc1)NCC(O)COc1ccccc1 (stereo unspecified)	.	0.041	.	-2	83*	.
CN(C)CCCN=Cc1c(O)n(Cc2ccc3c(c2)OCO3)c(=O)c2ccccc12	.	0.32	.	2	98*	.
COc1ccc(C(=O)NCc2nnc(SCC(=O)N3CCc4ccccc43)n2Cc2ccccc2)cc1	-11	.	99	0	64*	96
Cc1cc(C)c2c(c1)/C(=c1/sc3n(c1=O)CN(c1ccccc1)CN=3)C(=O)N2	.	0.14	.	4	.	.
CC(=O)Nc1ccc(Nc2cc(C)nc3c(-c4ccccc4)cnn23)cc1	75*	.	39	0	89*	51
CSc1ccc(S(=O)(=O)Nc2c(C)cccc2C)cc1	?	0.14	79	1	-2	94
O=C(NC(Cc1c[nH]c2ccccc12)C(=O)N/N=C/c1cccnc1)c1cccs1 (stereo unspecified)	-488	-0.77	.	3	-1	.
COC(=O)c1cc2sccc2n1Cc1nc(-c2ccc(OC)cc2)oc1C	.	.	90	4	100*	79
O=C(c1cnn(-c2ccccc2)c1-n1cccc1)N1CCN(C2CCCCC2)CC1	.	.	.	1	75*	.
CCN1CCN(C(=S)c2ccc([N+](=O)[O-])cc2)CC1	.	.	83	3	58*	86
Cc1nnc(SCC(=O)Nc2cc(-c3cc(C)c(C)cc3C)nn2-c2ccccc2)s1	-32	-0.62	70	-8	97*	69
O=C(c1ccco1)N1N=C(c2ccccc2)CC1c1ccc2nccnc2c1 (stereo unspecified)	.	.	.	0	.	.
CCc1ccc(NC(=O)N(C2CCCCC2)C(C)c2cccnc2)cc1 (stereo unspecified)	23	-0.16	95	3	90*	102
CC(C)Cn1c(/C=N/Nc2nc3ccccc3[nH]2)nc2ccccc21	19	.	14	5	100*	12
CNC(=S)N1N=C(c2ccc(C)cc2)CC1c1ccc(Cl)cc1 (stereo unspecified)	-11	-0.88	50	-5	100*	42
Cc1ccccc1NC(=O)CSCC(=O)Nc1ccccc1C	-2	-0.044	106	-2	-7	98
Cc1ccccc1Nc1nc(N)nc(COC(=O)C2CCCCC2)n1	.	0.45	91	-7	0	82
Cc1cccc2cc(CN(CC3CCCO3)C(=S)Nc3ccccc3)c(=O)[nH]c12 (stereo unspecified)	20	.	92	0	71*	86
COc1cccc(OC)c1C(=O)Nc1cc(C)nn1-c1nc2ccccc2[nH]1	68*	-0.81	.	5	66*	.
COc1ccc(N2CCN(C(=O)CCCn3c(=O)[nH]c4cc(Cl)ccc4c3=O)CC2)cc1	74*	0.057	91	-4	-3	90
CCN1CCCC1CNCc1cccc(OC)c1OCc1ccccc1F (stereo unspecified)	0	-1.7	93	-4	100*	80
O=C(CCCN1C(=O)/C(=C/c2ccccc2)SC1=S)Nc1cccc(O)c1	0	-0.91	.	-2	65*	.
Cc1nn(CCCC(=O)Nc2cc(Oc3ccc(F)cc3)cc([N+](=O)[O-])c2)c(C)c1[N+](=O)[O-]	-7	0.0017	31	1	100*	43
SMILES	Insulin prom inh	ROMK mod	HCT116 PTEN-null	p97 inhibitor	Lmaj promast	HCT116 bCat-KO
COc1cccc(C(=O)Nc2ccc(C3CC3(Cl)Cl)cc2)c1 (stereo unspecified)	.	0.053	.	3	1	.
CCCCCn1c(=O)c(-c2nc3ccccc3[nH]2)c(O)c2ccccc21	.	0.25	.	-1	56*	.
CN1CCC(N(C)CC(=O)Nc2cccc(Oc3ccccc3)c2)CC1	.	.	84	-3	96*	80
Cc1cc2nc(CCN(C(=S)NCC3CCCO3)C3CCCC3)[nH]c2cc1C (stereo unspecified)	.	-1.9	.	4	23	.
CN1CC=C2C(C#N)=C(N)C(C#N)(C#N)C(CCc3ccccc3)C2C1 (stereo unspecified)	-212	.	86	1	-3	94
COC(=O)C1=CN(Cc2ccc(OC)cc2)C=C(C(=O)OC)C1c1ccsc1	.	-0.93	.	1	100*	.
CCC(=O)Nc1ccc(/C(C)=N\NC(=O)c2ccc(C)s2)cc1	-36	.	96	2	96*	94
COc1ccc(OCCOCC(O)CN2CCOCC2)cc1 (stereo unspecified)	33	.	105	12	-4	100
